Among all 63,000 compounds or so, about 1,100 (1.7%) were called active. What follows is part of a selection rich in actives, with near analogues and random picks from the rest. Measured potencies and affinities stand elsewhere. A number with no mark means an inactive call. Cut-off read from the data, not from the text of the source: active = cytotoxicity above about 50%; inactive = the rest.
test: cytotoxicity in HPDE-C7 cells, cell-based, fluorescence, HTS (AID 430); conditions: HPDE-C7 pancreatic duct cells viability, at 10 µM, hits give high values;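 note: cells exposed to compound for 48 hours before viability readout; 0% = vehicle and 100% = reference cytotoxic drug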

Compound	cytotoxicity
[O-][n+]1onc2c1CCc1nnc(-c3ccccc3)cc1-2	5.5%
Cc1ccc(N2CCN(CCc3nc4cc(NS(C)(=O)=O)ccc4n3C)CC2)cc1	-22.1%
COc1cc(Cl)ccc1S(=O)(=O)n1nc(C)cc1C	7.8%
O=S(=O)(Nc1cccnc1)c1ccc2c(c1)OCCO2	-9.7%
CCOc1ccc(-c2[nH]ncc2Oc2ccccc2OCC)c(O)c1	53.9% (active)
COc1ccc(OC)c(NS(=O)(=O)c2ccc3c(c2)CCC(=O)N3)c1	3.3%
CCn1c(=O)n(CC(=O)Nc2cccc(OC)c2)c(=O)c2ccccc21	-12.1%
CCc1nc(SCC(=O)N2CCN(C(=O)c3ccco3)CC2)c2c3c(sc2n1)CCCC3	3%
Cc1ccc(-c2cc(-c3ccccc3Cl)c(C#N)c(N)n2)o1	11.3%
COc1ccc(NC(=O)CNc2cccc(C#N)c2)cc1Cl	2.9%
COc1ccc(OC)c(NS(=O)(=O)c2ccc(N3CCCC3=O)cc2)c1	75.9% (active)
Cc1ccc(OCCSc2nnc(NC(=O)c3ccco3)s2)cc1	4.3%
COc1cc(C(=O)Nc2nc3ccccc3[nH]2)cc(OC)c1OC	-19.5%
CN(C)c1ccc(C(=S)N2CCOCC2)cc1Br	-13.8%
COC(=O)CCC(=O)Nc1sc2c(c1C#N)CCCC2	-8%
O=C(c1cc(-c2ccncc2)nc2ccc(Br)cc12)N1CCN(c2ccccn2)CC1	12.7%
COc1ccc(NC(=O)CC2CCCCC2)cc1OC	-11.1%
COC(=O)CCSCC(=O)Nc1cc(C)on1	-18%
COC(=O)CSc1ncnc2c1sc1nc(-c3ccco3)c3c(c12)CC(C)(C)OC3	15%
CC1(N2CCCCC2)CC2(O)C(=[N+]1[O-])CCC/C2=N\O (stereo not given)	-1.5%
COc1ccc(-c2nc(N)nc(C)c2Oc2ccccc2Br)c(O)c1	87.7% (active)
CC1(C)Cc2nc3oc4c(=S)nc[nH]c4c3cc2CO1	-4.7%
COC(=O)c1ccccc1NC(=O)CN1CCN(C(=O)c2ccco2)CC1	4.2%
COc1cccc(C2=NOC(C(=O)NCc3ccc(F)cc3)C2)c1 (stereo not given)	60.3% (active)

Compound	cytotoxicity
O=C1N2CN(C(c3ccccc3)c3ccccc3)CN=C2SC1(CO)CO	-13.8%
COc1ccccc1NC(=O)c1nnn(Cc2ccccc2)c1NC(C)=O	2.6%
Cc1nnc(NC(=O)c2cccc(F)c2)s1	-2.4%
CCC(=O)Nc1ccc2c(c1)ncn2-c1ccccc1OC	-35.6%
CC(C)NC(=O)c1ccccc1NC(=O)CCS(=O)(=O)Cc1ccccc1	-16.4%
CCCCCCOc1ccc(C(=O)n2cnc(N)n2)cc1	71.3% (active)
COc1ccc(NC(=O)CSc2nnc(-c3ccccn3)n2N)cc1	-17.7%
COc1ccc2c(c1)[nH]c1c(=O)n(CCN3CCCC3)cnc12	-19.4%
CCNC(=O)N1C(=O)C2(OCCO2)c2ccccc21	-15.9%
O=C(Cc1cn2ccsc2n1)Nc1cccc2cnccc12	11.4%
CCC(NC(=O)Nc1ncccc1C)(C(F)(F)F)C(F)(F)F	-6.7%
Cc1cc(C)nc(-n2nc(C)cc2NC(=O)c2ccc(Br)o2)n1	25.7%
COc1cccc(OC)c1-c1nn2c(-c3cc(-c4ccccc4)n[nH]3)nnc2s1	68.9% (active)
COc1ccccc1Oc1ccc(S(=O)(=O)Nc2cccnc2)cc1	51.5% (active)
Cc1csc2ncc(C(=O)Nc3ccccc3F)c(=O)n12	51.2% (active)
CCn1c(SCc2nc3ccccc3[nH]2)nnc1-c1ccccc1OC	-14.9%
CCOc1ccc2[nH]c(=O)c(CN(Cc3cccs3)Cc3nnnn3C(C)(C)CC)cc2c1	12.9%
CCCCN(C)CCCNC(=O)c1ccc2c(c1)NC(=O)C(N1CCOCC1)S2 (stereo not given)	2.3%
Cc1cc2c(c(N3CCOCC3)n1)C(=O)OC2	-1.9%
CC1(C)OC(=O)N(c2ccccn2)C1(C)O (stereo not given)	2.3%
COc1ccc(CN2CCC(=O)NC2=O)cc1	6.7%
COc1ccc(S(=O)(=O)N(C)CC(=O)N2CCCCCC2)cc1OC	-2.9%
CN1C(=O)c2cccc(NC(=O)Cc3ccccc3)c2C1=O	-1.7%
C=CCn1c(SCc2csc(C)n2)nc2sc3c(c2c1=O)CCCCC3	4.7%

Compound	cytotoxicity
COCCN(CCOC)S(=O)(=O)c1ccc(C(=O)Nc2nnc(C)o2)cc1	-6.2%
NC1=NC2(CCCCC2)n2c(nc3ccccc32)N1	11.9%
O=C(c1ccc(F)cc1)C1CCN(CCn2c(=O)[nH]c3ccccc3c2=O)CC1	5.4%
CCCOc1ccc(CSc2nnc(CCC)n2N)cc1	-13.5%
C=CCN(CC=C)S(=O)(=O)c1ccc2nsnc2c1	-6.7%
CCCOC(=O)c1ccc(OC(=O)c2ccco2)cc1	-5.8%
CCOc1ccc2[nH]c(=O)c(CN(Cc3ccccc3)C(=O)N3CCCC3)cc2c1	-4.5%
Brc1ccc(C2=Nn3c(nnc3-c3n[nH]c4c3CCC4)SC2)cc1	61.4% (active)
COc1ccc(NC(C)=O)cc1NC(=O)CN1CCN(CC(=O)Nc2ccc(Cl)cc2)CC1	-12.5%
CCC1(COC(NC(=O)c2cccnc2)(C(F)(F)F)C(F)(F)F)COC1	-0.9%
COC(=O)C1=C(C)N(CC2CCCO2)C(=O)C1 (stereo not given)	6%
CCOc1cc(NC(=O)c2ccco2)c(OCC)cc1NC(=O)CCC(=O)NCc1cccnc1	32.8%
CC(NC(=O)CC12CC3CC(CC(C3)C1)C2)C(=O)O (stereo not given)	3%
Cc1ccccc1-c1nnc2s/c(=C\c3ccc(N(C)C)cc3)c(=O)n12	2.2%
CCN(CC)c1ccc2cc(-c3nc4ccccc4[nH]3)c(=O)oc2c1	30.8%
O=C(Oc1ccc(Br)cc1)C1CC(=O)N(c2ccc(F)cc2)C1 (stereo not given)	-2.4%
COc1ccc(CCNC(=O)c2cc3ccccn3n2)c(OC)c1OC	-7%
COc1ccc(NC(=O)c2ocnc2C)cc1OC	-32.7%
CCOc1ccccc1Nc1nc(N)nc(CSc2nncn2C)n1	-1.9%
COC(=O)CCC(=O)Oc1ccc(OC(=O)CCC(=O)OC)cc1	31.7%
CCOC(=O)c1c(NC(C)=O)sc2c(O)cccc12	21.8%
O=C(CCCCn1c(=O)c2ccccc2n(Cc2ccc(F)cc2Cl)c1=O)NCc1ccco1	2.9%
CCOC(=O)C(C)Sc1nc(-c2cccs2)ccc1C#N (stereo not given)	59.2% (active)
Cc1cccc(-c2nnc3n2N=C(c2ccccc2Br)CS3)c1	15%

Compound	cytotoxicity
CCn1c(=O)cc(SCC(=O)Nc2cccnc2)c2ccccc21	-11.6%
O=c1c2cccc3c2c(nn1CN1CCOCC1)-c1ccccc1-3	53% (active)
Clc1ccc(-c2ccc(-c3nn4c(-c5ccco5)nnc4s3)o2)cc1	-11.9%
O=C(NCc1cccs1)c1cc2ccccc2o1	-2.4%
CCc1nc(SCC(=O)Nc2cc(C)on2)c2c(C)c(C)sc2n1	-1.6%
O=C(CCN1CCc2ccccc2C1)Nc1ccc2c(c1)OCO2	2.3%
COC(=O)c1[nH]c2cc(OC)c(OC)cc2c1NC(=O)c1cccc(OC)c1	-10.5%
COc1ccc(OC)c(Nc2cc(C)nc3ccccc23)c1	-3.8%
COc1ccc(CCC(C(O)C(F)(F)F)S(=O)c2ccccc2)cc1 (stereo not given)	-3.4%
Cc1cccc2sc(NC(=O)CNS(=O)(=O)c3ccc(Br)s3)nc12	1.3%
O=C(Nc1ccccc1)OCCOc1ccccc1	-17.6%
CCOc1ccccc1CNC(=O)C1CCN(c2nc3ccccc3o2)CC1	-9.3%
Cc1cc(-c2cc(-c3ccc(Cl)cc3)nc(N)c2C#N)co1	77.8% (active)
Nc1c(C(=O)NCc2ccco2)sc2nc3c(cc12)C(=O)CCC3	56.5% (active)
C=CCn1c(=N)n(CC(=O)O)c2ccccc21	-15.2%
O=C1NC2(CCCCC2)N=C1c1ccccc1	-3%
CC(=O)C1=C(O)C(=O)N(Cc2ccco2)C1c1ccccc1 (stereo not given)	-10.9%
C/C(=C\c1ccco1)C1C(C#N)=C(N)OC2=C1C(=O)CC(C)(C)C2 (stereo not given)	-2%
Cc1ccc(Nc2nc(N3CCOCC3)c3ccccc3n2)cc1	30.7%
COCCOC(=O)c1[nH]c2c(c1C)C(=O)CC(c1ccco1)C2 (stereo not given)	60.3% (active)
O=C1c2ccccc2CCC1C(O)c1ccccn1 (stereo not given)	-15%
Cc1cc(O)c(-c2n[nH]c3c2C(c2cccc(O)c2)N(Cc2cccnc2)C3=O)cc1Cl (stereo not given)	8%
CNc1ccccc1-c1nc2ccccc2n(C)c1=O	56.7% (active)

— PubChem BioAssay AID430 (Sanford-Burnham Center for Chemical Genomics, 2006)
